The structures appear in SMILES notation. Results filed as inconclusive are left out. The source holds several records for some structures; these can differ, active in one and inactive in another. Calls of active or inactive are those of the source. The calls were made as follows, unless noted: active = hit-call score of the fitted dose curve at least 0.9, where 1 is the maximum; inconclusive = response in the unintended direction; inactive = score below 0.9.

The term AC50 denotes the midpoint of the concentration-response curve, whichever way the signal moves.

Assay [1] in a line: ATG_M_61_CIS: Attagene CIS-FACTORIAL HepG2 Assay for M61 Transcription Factor (Internal Marker) (AID 2282937; active = hit-call score of the fitted dose curve at least 0.9, where 1 is the maximum; inactive = score below 0.9). To be noted: HepG2 Attagene CIS-FACTORIAL M61 internal marker reporter; actives raise or lower the signal. In a few lines: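 Fluorescence from labelled cDNA fragments, separated by capillary electrophoresis, quantifies reporter induction. HepG2 cells bearing transiently transfected cis-promoter MRTUs were incubated with test chemical for 24 h; DMSO defined baseline for gain/loss fitting.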

Assay [2] is described as follows: ATG_GRE_CIS: Attagene CIS-FACTORIAL HepG2 Assay for human Glucocorticoid Response Elements (GRE) (AID 2282947; active = hit-call score of the fitted dose curve at least 0.9, where 1 is the maximum; inactive = score below 0.9). To be noted: HepG2 GRE cis-reporter, Attagene multiplex mRNA; actives raise or lower the signal. The method in brief: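 Assay uses human hepatoma HepG2 cells transfected with cis-promoter reporter units, exposed 24 h. mRNA from reporters detected by RT-PCR plus capillary electrophoresis; DMSO serves as negative control and baseline.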

Assay [3] in a line: ATG_M_06_CIS: Attagene CIS-FACTORIAL HepG2 Assay for M06 Transcription Factor (Internal Marker) (AID 2282950; active = hit-call score of the fitted dose curve at least 0.9, where 1 is the maximum; inactive = score below 0.9). The following applies: HepG2 Attagene CIS-FACTORIAL M06 internal marker reporter; actives raise or lower the signal. The method in brief: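 One of many multiplexed endpoints: HepG2 reporter mRNA after 24 h dosing, detected by RT-PCR and capillary electrophoresis fluorescence; gain or loss of signal analysed against DMSO.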

A short description of assay [4]: ATG_PPRE_CIS: Attagene CIS-FACTORIAL HepG2 Assay for human Peroxisome Proliferator-activated Response Element (PPRE) (AID 2282958; active = hit-call score of the fitted dose curve at least 0.9, where 1 is the maximum; inactive = score below 0.9). The following applies: HepG2 PPRE cis-element reporter, Attagene transcription factor profiling; actives raise or lower the signal. The method in brief:
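Multiplexed reporter transcription units under cis-regulatory promoters were transfected into HepG2 cells to capture endogenous factor activity. A 24 h incubation preceded RNA isolation and fluorescent RT-PCR fragment analysis.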

A short description of assay [5]: ATG_RORE_CIS: Attagene CIS-FACTORIAL HepG2 Assay for human RAR-related Orphan Receptor Element (RORE) (AID 2282959; active = hit-call score of the fitted dose curve at least 0.9, where 1 is the maximum; inactive = score below 0.9). The following applies: HepG2 Attagene cis-factorial RORE reporter, mRNA; actives raise or lower the signal. In a few lines: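 Fluorescence intensity of reporter-specific cDNA fragments, separated by capillary electrophoresis, gives the signal. Source: HepG2 liver cells transiently transfected with cis-element reporters and exposed 24 h; DMSO-normalized bidirectional fit.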

Assay [6] is described as follows: ATG_TGFb_CIS: Attagene CIS-FACTORIAL HepG2 Assay for human Transforming Growth Factor (TGF) (AID 2282967; active = hit-call score of the fitted dose curve at least 0.9, where 1 is the maximum; inactive = score below 0.9). To be noted: HepG2 Attagene CIS TGFb reporter, mRNA transcription; actives raise or lower the signal. In a few lines: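 After a 24-hour incubation with compound, transfected HepG2 cells were lysed for RNA; reporter cDNA was amplified, fluorescently end-labeled and separated by CE. DMSO served as baseline for bidirectional fits.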

The nature of assay [7]: ATG_M_19_TRANS: Attagene TRANS-FACTORIAL HepG2 Assay for M19 Transcription Factor (Internal Marker) (AID 2282974). To be noted: HepG2 Attagene TRANS-FACTORIAL M19 internal marker reporter. The method in brief:
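Measured here: internal-marker reporter transcript from HepG2 cells transfected with MRTUs, harvested at 24 h. cDNA PCR products were 6-FAM labelled by primer extension, cut with HpaI for 2 h at 37 C, and resolved by CE.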

For assay [8], the target named is Nuclear respiratory factor 1 (Homo sapiens) (UniProt Q16656). The assay is described as follows: ATG_NRF1_CIS: Attagene CIS-FACTORIAL HepG2 Assay for human Nuclear Respiratory Factor 1 (NRF1) Orphan Gene (AID 2282987; active = hit-call score of the fitted dose curve at least 0.9, where 1 is the maximum; inactive = score below 0.9). The following applies: HepG2 NRF1 cis-element reporter, Attagene multiplex; actives raise or lower the signal. The method in brief:
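Transcriptional reporter readout, one component of a 52-endpoint multiplexed HepG2 panel. Exposure 24 h; mRNA detected via RT-PCR and fluorescent capillary electrophoresis; fitting in both directions against DMSO.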

The nature of assay [9]: ATG_NFI_CIS: Attagene CIS-FACTORIAL HepG2 Assay for human Nuclear Factor I (NFI) (AID 2282989; active = hit-call score of the fitted dose curve at least 0.9, where 1 is the maximum; inactive = score below 0.9). The following applies: HepG2 cis-regulatory reporter, NFI response element transcription; actives raise or lower the signal. The method in brief:
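Reporter transcription driven by endogenous transcription factors in HepG2 cells; 24 h treatment. Quantitation by labelled RT-PCR fragments on capillary electrophoresis, gain- or loss-of-signal relative to DMSO.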

For assay [10], the target named is Nuclear receptor subfamily 1 group I member 2 (Homo sapiens) (UniProt O75469). The assay is described as follows: ATG_PXR_TRANS: Attagene TRANS-FACTORIAL HepG2 Assay for human Pregnane X Receptor (PXR) (AID 2283008). In a few lines:
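Measures mRNA induction of a GAL4-UAS-driven reporter in human HepG2 cells transiently expressing PXR fused to Gal4, following 24 h treatment. DMSO served as negative control and baseline.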

For assay [11], the target named is human Retinoid X Receptor beta (RXRb), RXRB (gene 6257) (UniProt P28702). In words: ATG_RXRb_TRANS: Attagene TRANS-FACTORIAL HepG2 Assay for human Retinoid X Receptor beta (RXRb) (AID 2283013). The method in brief:
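HepG2 cells transiently transfected with multiplexed reporter units driven by GAL4-UAS and exogenous chimeric NR-Gal4 proteins; treated 24 h. Reporter mRNA measured by RT-PCR, 6-FAM labelling and capillary electrophoresis; gain-of-signal fitted versus DMSO baseline.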

Assay [12] concerns the target Cellular tumor antigen p53 (Homo sapiens) (UniProt P04637). In words: TOX21_p53_BLA_p2_ratio: Tox21 HCT-116 p53 Agonism Beta-lactamase Assay, Ratio, Phase 2 (AID 2283592). The method in brief:
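HCT116 cells carrying a p53-responsive beta-lactamase reporter were plated, incubated 5 h at 37C, then dosed with compounds in DMSO (217-fold dilution) for 16 h. CCF4-AM substrate was added for 2 h at room temperature; the 460/530 nm emission ratio gave gain-of-signal activity relative to DMSO.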

Assay [13] shares this target. In words: TOX21_p53_BLA_p3_ratio: Tox21 HCT-116 p53 Agonism Beta-lactamase Assay, Ratio, Phase 3 (AID 2283596). In a few lines: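 HCT116 p53-bla cells (4000/well) given compound in DMSO (217-fold dilution) after 5 h, incubated 16 h at 37C. CCF4-AM substrate 2 h at room temperature; 460/530 nm emission ratio, gain fitted against DMSO.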
For assay [14] the target is unchanged. In words: TOX21_p53_BLA_p5_ratio: Tox21 HCT-116 p53 Agonism Beta-lactamase Assay, Ratio, Phase 5 (AID 2283599). The method in brief:
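Beta-lactamase reporter ratio (blue 460 nm over green 530 nm, 405 nm excitation) after 2 h CCF4-AM loading, in HCT-116 cells exposed 16 h at 37 C to compounds pinned at 217-fold dilution. Increases relative to DMSO baseline scored.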

The nature of assay [15]: TOX21_p53_BLA_p5_viability: Viability Assessment in the Tox21 HCT-116 p53 Agonism Beta-lactamase Assay, Phase 5 (AID 2283600). In a few lines: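 Cells were plated at 4000/well, rested 5 h at 37C, then given compounds in DMSO (217-fold dilution) for 16 h at 37C, 5% CO2. Following the CCF4-AM beta-lactamase read, CellTiter-Glo was added and luminescence was read after 30 min at room temperature.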

For assay [16], the target named is Cellular tumor antigen p53 (Homo sapiens) (UniProt P04637). The assay is described as follows: TOX21_p53_BLA_p4_ratio: Tox21 HCT-116 p53 Agonism Beta-lactamase Assay, Ratio, Phase 4 (AID 2283601). The method in brief:
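Signal is the blue/green (460nm/530nm) ratio of cleaved versus uncleaved CCF4-AM substrate, read after 2 h substrate loading. Cells were HCT116 carrying the p53-responsive beta-lactamase reporter, dosed 16 h at 37C, 5% CO2; CellTiter-Glo measured in parallel.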

Assay [17] has as its target Hepatocyte nuclear factor 4-alpha (Homo sapiens) (UniProt P41235). The assay is described as follows: ATG_HNF4a_TRANS: Attagene TRANS-FACTORIAL HepG2 Assay for human Hepatocyte Nuclear Factor 4 alpha (HNF4a) (AID 2282982). The following applies: HepG2 HNF4a transactivation reporter, mRNA readout. The method in brief: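 Transfected HepG2 reporter cells are dosed for 24 h; reporter RNA is reverse-transcribed, amplified, fluorescently labelled and HpaI-digested before CE sizing. Positive-direction fit against DMSO.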

Assay [18] has as its target Retinoic acid receptor RXR-alpha (Homo sapiens) (UniProt P19793). In words: ATG_RXRa_TRANS: Attagene TRANS-FACTORIAL HepG2 Assay for human Retinoid X Receptor alpha (RXRa) (AID 2283012). In a few lines:
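HepG2 cells transiently transfected with multiplexed GAL4-UAS reporter units and chimeric NR-GAL4 fusions, dosed 24 h. Reporter mRNA measured by RT-PCR, FAM labelling, HpaI digestion and capillary electrophoresis; gain-of-signal fitted relative to DMSO baseline.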

The nature of assay [19]: ATG_EGR_CIS: Attagene CIS-FACTORIAL HepG2 Assay for human Early Growth Response 1 (EGR1) (AID 2282938; active = hit-call score of the fitted dose curve at least 0.9, where 1 is the maximum; inactive = score below 0.9). To be noted: HepG2 Attagene CIS-FACTORIAL EGR reporter mRNA; actives raise or lower the signal. In a few lines:
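Cell-based multiplex transcription assay: HepG2 carrying transfected cis-element reporter units, 24 h chemical treatment. Fluorescence from capillary electrophoresis of RT-PCR products gives mRNA levels; fitting is bidirectional relative to DMSO.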

Assay [20] in a line: ATG_M_06_TRANS: Attagene TRANS-FACTORIAL HepG2 Assay for M06 Transcription Factor (Internal Marker) (AID 2282983). The following applies: HepG2 Attagene TRANS M06 internal marker reporter. In a few lines: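 HepG2 cells transiently transfected with multiplexed GAL4-UAS reporter transcription units; after 24 h compound exposure, reporter mRNA measured by RT-PCR, FAM-labelled primer extension, HpaI digestion and capillary electrophoresis. Gain-of-signal fitted versus DMSO baseline; background control readout.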

Chain of Retinoic acid receptor RXR-alpha (Homo sapiens) (P19793 whole entry, looked up, the tested form may be a part): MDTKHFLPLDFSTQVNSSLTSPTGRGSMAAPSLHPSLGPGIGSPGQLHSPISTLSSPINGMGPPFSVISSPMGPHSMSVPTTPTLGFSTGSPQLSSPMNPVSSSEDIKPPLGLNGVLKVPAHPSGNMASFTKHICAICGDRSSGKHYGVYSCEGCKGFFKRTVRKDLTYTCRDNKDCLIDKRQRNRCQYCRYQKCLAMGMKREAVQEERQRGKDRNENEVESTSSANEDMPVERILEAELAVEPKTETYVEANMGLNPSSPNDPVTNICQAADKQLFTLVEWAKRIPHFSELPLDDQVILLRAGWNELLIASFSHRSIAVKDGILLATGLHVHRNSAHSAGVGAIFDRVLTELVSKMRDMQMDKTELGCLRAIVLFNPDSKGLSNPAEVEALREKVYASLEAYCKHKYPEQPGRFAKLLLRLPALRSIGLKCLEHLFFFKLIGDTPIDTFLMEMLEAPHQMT
Chain of Nuclear receptor subfamily 1 group I member 2 (Homo sapiens) (O75469 whole entry, looked up, the tested form may be a part): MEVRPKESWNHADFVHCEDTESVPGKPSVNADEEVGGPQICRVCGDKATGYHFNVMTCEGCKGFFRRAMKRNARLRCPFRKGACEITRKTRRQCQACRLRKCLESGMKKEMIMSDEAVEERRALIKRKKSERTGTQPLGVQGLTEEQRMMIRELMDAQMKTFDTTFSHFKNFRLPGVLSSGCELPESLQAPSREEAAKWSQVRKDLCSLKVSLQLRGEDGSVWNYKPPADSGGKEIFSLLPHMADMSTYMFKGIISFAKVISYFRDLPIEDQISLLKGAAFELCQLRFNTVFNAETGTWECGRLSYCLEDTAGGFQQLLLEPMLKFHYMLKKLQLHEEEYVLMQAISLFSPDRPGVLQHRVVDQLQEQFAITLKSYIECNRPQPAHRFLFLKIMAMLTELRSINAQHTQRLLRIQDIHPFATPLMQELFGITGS
Chain of Nuclear respiratory factor 1 (Homo sapiens) (Q16656 whole entry, looked up): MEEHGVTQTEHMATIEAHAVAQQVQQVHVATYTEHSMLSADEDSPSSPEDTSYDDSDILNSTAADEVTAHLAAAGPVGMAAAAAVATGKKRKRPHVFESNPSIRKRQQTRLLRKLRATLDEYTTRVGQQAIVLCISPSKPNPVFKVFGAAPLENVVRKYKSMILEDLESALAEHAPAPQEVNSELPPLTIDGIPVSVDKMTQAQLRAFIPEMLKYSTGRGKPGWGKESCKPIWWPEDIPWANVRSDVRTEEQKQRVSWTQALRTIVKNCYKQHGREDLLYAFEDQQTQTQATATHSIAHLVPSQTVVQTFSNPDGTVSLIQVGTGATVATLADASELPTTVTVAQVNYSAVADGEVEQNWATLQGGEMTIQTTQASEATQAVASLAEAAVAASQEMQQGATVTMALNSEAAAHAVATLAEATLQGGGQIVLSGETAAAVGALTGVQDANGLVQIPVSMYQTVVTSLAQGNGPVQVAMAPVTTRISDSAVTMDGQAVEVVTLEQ
Chain of Cellular tumor antigen p53 (Homo sapiens) (P04637 whole entry, looked up): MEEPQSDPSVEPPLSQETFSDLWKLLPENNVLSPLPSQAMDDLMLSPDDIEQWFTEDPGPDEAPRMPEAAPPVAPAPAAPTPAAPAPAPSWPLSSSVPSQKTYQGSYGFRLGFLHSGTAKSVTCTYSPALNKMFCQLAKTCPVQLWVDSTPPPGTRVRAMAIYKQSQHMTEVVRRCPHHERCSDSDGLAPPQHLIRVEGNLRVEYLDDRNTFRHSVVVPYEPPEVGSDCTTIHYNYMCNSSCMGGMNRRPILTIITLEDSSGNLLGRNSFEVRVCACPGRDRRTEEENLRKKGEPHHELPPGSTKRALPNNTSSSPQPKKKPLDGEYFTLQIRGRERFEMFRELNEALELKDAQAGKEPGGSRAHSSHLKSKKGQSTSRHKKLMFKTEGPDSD
Chain of Hepatocyte nuclear factor 4-alpha (Homo sapiens) (P41235 whole entry, looked up): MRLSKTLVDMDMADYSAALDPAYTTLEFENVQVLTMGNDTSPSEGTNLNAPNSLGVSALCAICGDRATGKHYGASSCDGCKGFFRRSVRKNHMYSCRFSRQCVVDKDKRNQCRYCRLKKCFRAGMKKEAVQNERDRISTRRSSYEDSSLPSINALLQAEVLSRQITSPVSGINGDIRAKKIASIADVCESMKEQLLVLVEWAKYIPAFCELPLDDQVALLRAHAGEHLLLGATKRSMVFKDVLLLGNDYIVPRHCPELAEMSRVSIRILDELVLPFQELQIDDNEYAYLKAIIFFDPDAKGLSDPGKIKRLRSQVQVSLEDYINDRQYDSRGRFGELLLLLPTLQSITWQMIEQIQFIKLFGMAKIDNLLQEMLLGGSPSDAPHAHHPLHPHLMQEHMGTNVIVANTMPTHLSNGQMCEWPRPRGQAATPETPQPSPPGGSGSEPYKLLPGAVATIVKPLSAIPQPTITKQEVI
Chain of human Retinoid X Receptor beta (RXRb), RXRB (gene 6257) (P28702 whole entry, looked up, the tested form may be a part): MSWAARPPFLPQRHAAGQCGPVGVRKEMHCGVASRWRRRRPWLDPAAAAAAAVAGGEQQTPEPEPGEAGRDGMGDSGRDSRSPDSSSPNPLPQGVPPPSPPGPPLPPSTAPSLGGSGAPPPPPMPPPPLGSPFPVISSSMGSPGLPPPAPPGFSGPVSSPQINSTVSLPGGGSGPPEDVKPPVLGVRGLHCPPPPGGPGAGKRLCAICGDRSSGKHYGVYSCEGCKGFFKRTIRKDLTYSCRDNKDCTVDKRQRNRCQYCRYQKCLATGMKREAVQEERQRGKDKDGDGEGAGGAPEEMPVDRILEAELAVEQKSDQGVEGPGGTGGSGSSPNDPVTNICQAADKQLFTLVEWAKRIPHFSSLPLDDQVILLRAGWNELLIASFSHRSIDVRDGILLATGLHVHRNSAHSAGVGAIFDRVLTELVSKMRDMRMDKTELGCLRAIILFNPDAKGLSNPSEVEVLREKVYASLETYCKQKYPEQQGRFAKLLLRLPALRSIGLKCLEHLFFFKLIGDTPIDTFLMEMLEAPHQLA

`CC1(C)[C@H](C(=O)O[C@H](C#N)c2cccc(Oc3ccccc3)c2)[C@@H]1C=C(Br)Br`: the compound was classed as inactive in assay [1], in assay [2], in [3], in [4], in assay [5] and in assay [7]. Besides, the outcome in assay [8], in assay [9], in [11], in [12], in assay [13] and in assay [14] was inactive. The result in assay [15] and in [16] was inactive. Also, the AC50 in assay [6] is 56.7 µM (active); in assay [10], 0.166 µM (active); in assay [14], 82.2 µM (active).
Take `O=[N+]([O-])c1ccc(Cl)cc1`: the compound was classed as inactive in assay [2], in assay [3], in assay [6], in assay [7], in [17] and in assay [9]. The result in [18], in assay [12], in assay [14], in [15] and in assay [16] was inactive.
In the case of `CCc1cc(C)cc(CC)c1-c1c(OC(=O)C(C)(C)C)n2n(c1=O)CCOCC2`, the result in assay [1], in assay [19], in assay [2], in assay [4], in assay [5] and in assay [6] was inactive. Further, the outcome in assay [7], in assay [17], in assay [8], in assay [9], in assay [10] and in assay [18] was inactive.
Regarding `c1ccc(P(c2ccccc2)c2ccccc2)cc1`, the result in [1], in assay [2], in [4], in [20], in assay [9] and in [14] was inactive. In assay [15], the result was inactive. Further, the AC50 in [10] is 6.89 µM (active); in assay [11], 38.6 µM (active).
Take `Oc1cc(Cl)ccc1Cl`: the result in assay [1], in [19], in [2], in assay [4], in assay [5] and in [6] was inactive. Also, the compound was classed as inactive in [7], in [20], in assay [8], in [9], in assay [10] and in assay [18]. In addition, the outcome in assay [12], in assay [13], in [14] and in assay [15] was inactive.

(Values after PubChem BioAssay (EPA / NIEHS).)
